Test results reported in ChEMBL document CHEMBL2218924, “A broad activity screen in support of a chemogenomic map for kinase signalling research and drug discovery” (Biochem J, 2013).

Experiments:
[1] = target: ALK tyrosine kinase receptor (Homo sapiens) (UniProt Q9UM73); conditions: at 10 µM
[2] = target: T1, Activin receptor type-1B (Homo sapiens) (UniProt P36896); conditions: at 1 µM
T1 sequence (whole entry): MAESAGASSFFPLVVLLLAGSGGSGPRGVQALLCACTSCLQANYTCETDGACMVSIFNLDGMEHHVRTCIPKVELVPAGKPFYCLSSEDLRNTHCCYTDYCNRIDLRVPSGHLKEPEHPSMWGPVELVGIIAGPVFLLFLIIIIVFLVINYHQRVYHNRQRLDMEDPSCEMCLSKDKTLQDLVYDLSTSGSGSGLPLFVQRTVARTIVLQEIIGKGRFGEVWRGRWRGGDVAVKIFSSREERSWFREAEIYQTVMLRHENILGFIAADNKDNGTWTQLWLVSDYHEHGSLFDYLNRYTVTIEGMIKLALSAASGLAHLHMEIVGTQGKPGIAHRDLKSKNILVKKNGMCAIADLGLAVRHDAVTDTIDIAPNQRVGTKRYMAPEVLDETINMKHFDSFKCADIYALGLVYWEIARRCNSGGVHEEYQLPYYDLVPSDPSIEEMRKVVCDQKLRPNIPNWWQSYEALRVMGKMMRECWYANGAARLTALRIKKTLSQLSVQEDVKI

[3] = target: T1, Activin receptor type-1B (Homo sapiens); conditions: at 10 µM
[4] = target: T2, AMP-activated protein kinase (AMPK) alpha-1/beta-1/gamma-1 (Homo sapiens) (UniProt P54619+Q9Y478+Q13131); conditions: at 1 µM
[5] = target: T2, AMP-activated protein kinase (AMPK) alpha-1/beta-1/gamma-1 (Homo sapiens); conditions: at 10 µM
[6] = target: T3, AMP-activated protein kinase, AMPK (Homo sapiens) (UniProt P54646+O43741+P54619+Q9UGJ0+Q9Y478+Q13131+Q9UGI9); conditions: at 1 µM
[7] = target: T3, AMP-activated protein kinase, AMPK (Homo sapiens); conditions: at 10 µM
[8] = target: T4, NUAK family SNF1-like kinase 1 (Homo sapiens) (UniProt O60285); conditions: at 1 µM
T4 sequence (whole entry): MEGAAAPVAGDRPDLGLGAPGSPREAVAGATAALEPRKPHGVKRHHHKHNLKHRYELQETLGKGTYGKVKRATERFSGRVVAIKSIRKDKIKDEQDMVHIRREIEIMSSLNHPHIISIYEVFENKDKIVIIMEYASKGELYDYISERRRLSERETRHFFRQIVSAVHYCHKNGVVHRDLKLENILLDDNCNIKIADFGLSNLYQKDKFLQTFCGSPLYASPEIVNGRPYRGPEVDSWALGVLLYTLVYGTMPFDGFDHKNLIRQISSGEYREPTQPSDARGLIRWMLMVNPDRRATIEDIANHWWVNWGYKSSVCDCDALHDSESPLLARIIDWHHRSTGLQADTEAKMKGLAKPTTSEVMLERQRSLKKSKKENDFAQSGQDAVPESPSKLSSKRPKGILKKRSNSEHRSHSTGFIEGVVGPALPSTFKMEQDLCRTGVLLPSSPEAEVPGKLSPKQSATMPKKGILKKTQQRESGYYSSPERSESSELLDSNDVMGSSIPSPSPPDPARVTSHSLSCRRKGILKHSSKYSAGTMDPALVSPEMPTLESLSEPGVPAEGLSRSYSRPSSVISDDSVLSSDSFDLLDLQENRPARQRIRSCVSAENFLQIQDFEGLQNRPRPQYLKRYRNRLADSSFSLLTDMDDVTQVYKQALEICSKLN

[9] = target: T4, NUAK family SNF1-like kinase 1 (Homo sapiens); conditions: at 10 µM
[10] = target: T5, Mitogen-activated protein kinase kinase kinase 5 (Homo sapiens) (UniProt Q99683); conditions: at 1 µM
T5 sequence (whole entry): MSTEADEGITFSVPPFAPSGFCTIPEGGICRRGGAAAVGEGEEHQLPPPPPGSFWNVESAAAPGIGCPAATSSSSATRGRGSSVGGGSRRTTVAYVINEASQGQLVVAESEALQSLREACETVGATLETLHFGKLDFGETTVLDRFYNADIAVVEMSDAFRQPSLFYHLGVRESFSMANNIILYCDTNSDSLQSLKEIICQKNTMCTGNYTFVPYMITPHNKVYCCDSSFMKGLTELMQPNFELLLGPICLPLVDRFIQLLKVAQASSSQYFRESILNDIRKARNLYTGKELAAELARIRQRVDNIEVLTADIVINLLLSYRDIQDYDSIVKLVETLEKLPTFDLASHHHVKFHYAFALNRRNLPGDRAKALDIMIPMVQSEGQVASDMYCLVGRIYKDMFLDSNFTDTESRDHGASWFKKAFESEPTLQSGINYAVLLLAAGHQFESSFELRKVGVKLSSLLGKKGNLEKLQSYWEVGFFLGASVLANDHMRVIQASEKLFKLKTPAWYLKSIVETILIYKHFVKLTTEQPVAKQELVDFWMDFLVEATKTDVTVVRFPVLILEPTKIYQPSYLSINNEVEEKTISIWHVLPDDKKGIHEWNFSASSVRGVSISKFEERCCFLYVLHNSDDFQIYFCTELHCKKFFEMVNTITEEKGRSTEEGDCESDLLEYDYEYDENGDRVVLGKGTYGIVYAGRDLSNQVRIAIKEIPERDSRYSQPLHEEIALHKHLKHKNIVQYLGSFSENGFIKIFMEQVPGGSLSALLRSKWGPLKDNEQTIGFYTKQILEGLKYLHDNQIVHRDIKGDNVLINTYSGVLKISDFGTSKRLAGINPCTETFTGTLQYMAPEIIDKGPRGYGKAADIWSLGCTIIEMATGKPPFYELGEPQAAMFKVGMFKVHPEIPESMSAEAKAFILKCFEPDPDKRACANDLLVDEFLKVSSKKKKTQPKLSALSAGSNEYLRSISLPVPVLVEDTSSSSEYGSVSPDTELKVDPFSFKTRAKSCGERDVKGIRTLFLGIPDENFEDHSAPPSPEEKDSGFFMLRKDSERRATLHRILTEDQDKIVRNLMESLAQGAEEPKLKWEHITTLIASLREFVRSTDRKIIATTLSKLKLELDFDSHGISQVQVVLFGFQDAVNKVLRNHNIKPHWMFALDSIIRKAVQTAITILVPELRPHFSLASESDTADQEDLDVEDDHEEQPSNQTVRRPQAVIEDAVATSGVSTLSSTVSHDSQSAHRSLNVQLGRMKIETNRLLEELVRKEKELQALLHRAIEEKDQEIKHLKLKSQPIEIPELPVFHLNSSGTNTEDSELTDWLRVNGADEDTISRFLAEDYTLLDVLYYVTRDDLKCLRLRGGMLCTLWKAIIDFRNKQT

[11] = target: Platelet-derived growth factor receptor alpha (Homo sapiens) (UniProt P16234); conditions: at 1 µM
[12] = target: Platelet-derived growth factor receptor alpha (Homo sapiens) (UniProt P16234); conditions: at 10 µM
[13] = target: Platelet-derived growth factor receptor beta (Homo sapiens) (UniProt P09619); conditions: at 1 µM
[14] = target: Platelet-derived growth factor receptor beta (Homo sapiens) (UniProt P09619); conditions: at 10 µM
[15] = target: T6, 3-phosphoinositide-dependent protein kinase 1 (Homo sapiens) (UniProt O15530); conditions: at 1 µM
T6 sequence (whole entry): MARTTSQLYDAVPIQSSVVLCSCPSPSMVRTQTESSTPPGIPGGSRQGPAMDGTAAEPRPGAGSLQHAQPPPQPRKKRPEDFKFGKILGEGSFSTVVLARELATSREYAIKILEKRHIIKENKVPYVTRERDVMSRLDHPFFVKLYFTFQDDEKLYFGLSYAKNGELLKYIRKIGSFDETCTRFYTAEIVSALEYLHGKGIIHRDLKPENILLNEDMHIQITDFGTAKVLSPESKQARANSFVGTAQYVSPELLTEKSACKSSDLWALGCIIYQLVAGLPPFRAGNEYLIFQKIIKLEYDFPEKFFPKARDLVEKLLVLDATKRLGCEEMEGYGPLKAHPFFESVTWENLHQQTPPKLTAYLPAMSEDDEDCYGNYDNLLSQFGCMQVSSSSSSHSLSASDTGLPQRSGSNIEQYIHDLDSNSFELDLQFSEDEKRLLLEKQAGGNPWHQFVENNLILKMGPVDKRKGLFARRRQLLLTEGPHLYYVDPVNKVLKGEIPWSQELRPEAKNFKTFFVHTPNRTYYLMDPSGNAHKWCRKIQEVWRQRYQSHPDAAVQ

[16] = target: T6, 3-phosphoinositide-dependent protein kinase 1 (Homo sapiens); conditions: at 10 µM
[17] = target: cAMP-dependent protein kinase catalytic subunit alpha (Homo sapiens) (UniProt P17612); conditions: at 1 µM
[18] = target: cAMP-dependent protein kinase catalytic subunit alpha (Homo sapiens) (UniProt P17612); conditions: at 10 µM
[19] = target: RAC-gamma serine/threonine-protein kinase (Homo sapiens) (UniProt Q9Y243); conditions: at 1 µM
[20] = target: RAC-gamma serine/threonine-protein kinase (Homo sapiens) (UniProt Q9Y243); conditions: at 10 µM

Chain of RAC-gamma serine/threonine-protein kinase (Homo sapiens) (Q9Y243 whole entry): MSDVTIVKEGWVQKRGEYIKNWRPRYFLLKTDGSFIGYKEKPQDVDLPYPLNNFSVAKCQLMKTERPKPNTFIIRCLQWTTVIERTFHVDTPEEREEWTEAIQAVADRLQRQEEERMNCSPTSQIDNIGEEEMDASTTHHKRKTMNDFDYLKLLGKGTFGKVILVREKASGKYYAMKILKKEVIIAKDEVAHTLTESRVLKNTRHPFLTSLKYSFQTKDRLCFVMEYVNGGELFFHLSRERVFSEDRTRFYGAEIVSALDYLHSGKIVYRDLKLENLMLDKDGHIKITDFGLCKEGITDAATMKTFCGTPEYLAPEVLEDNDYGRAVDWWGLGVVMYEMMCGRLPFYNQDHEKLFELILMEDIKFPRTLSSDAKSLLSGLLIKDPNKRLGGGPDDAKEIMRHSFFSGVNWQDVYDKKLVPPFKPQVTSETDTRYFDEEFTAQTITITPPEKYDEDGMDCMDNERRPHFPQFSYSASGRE
Chain of Platelet-derived growth factor receptor alpha (Homo sapiens) (P16234 whole entry): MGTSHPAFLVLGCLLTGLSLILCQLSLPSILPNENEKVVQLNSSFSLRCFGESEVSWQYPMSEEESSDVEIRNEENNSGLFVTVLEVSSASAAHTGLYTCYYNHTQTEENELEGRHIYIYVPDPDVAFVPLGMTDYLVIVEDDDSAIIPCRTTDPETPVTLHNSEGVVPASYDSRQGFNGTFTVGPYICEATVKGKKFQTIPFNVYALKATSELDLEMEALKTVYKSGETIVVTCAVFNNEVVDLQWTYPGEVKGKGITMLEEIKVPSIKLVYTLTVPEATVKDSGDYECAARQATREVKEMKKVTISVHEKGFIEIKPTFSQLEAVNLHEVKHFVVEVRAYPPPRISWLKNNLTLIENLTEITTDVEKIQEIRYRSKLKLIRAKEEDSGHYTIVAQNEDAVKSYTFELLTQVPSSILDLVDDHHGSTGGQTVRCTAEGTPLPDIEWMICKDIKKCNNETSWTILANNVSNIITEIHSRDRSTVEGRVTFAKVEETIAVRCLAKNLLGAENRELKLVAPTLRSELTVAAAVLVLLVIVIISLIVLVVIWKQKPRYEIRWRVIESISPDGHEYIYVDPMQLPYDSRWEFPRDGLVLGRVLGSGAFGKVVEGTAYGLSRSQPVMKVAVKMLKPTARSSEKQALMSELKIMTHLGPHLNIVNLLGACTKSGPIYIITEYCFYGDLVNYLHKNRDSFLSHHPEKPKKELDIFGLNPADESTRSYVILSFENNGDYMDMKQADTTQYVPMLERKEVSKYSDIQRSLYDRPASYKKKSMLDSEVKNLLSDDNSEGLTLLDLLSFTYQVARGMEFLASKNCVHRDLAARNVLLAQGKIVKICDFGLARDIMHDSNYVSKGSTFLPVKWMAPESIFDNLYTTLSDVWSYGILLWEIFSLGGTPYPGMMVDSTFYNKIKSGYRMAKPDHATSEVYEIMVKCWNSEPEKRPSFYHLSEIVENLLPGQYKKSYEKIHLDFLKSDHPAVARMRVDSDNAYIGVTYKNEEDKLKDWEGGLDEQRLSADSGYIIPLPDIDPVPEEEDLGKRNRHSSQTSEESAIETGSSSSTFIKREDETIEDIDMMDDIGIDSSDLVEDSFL
Chain of ALK tyrosine kinase receptor (Homo sapiens) (Q9UM73 19-1620 limits assumed): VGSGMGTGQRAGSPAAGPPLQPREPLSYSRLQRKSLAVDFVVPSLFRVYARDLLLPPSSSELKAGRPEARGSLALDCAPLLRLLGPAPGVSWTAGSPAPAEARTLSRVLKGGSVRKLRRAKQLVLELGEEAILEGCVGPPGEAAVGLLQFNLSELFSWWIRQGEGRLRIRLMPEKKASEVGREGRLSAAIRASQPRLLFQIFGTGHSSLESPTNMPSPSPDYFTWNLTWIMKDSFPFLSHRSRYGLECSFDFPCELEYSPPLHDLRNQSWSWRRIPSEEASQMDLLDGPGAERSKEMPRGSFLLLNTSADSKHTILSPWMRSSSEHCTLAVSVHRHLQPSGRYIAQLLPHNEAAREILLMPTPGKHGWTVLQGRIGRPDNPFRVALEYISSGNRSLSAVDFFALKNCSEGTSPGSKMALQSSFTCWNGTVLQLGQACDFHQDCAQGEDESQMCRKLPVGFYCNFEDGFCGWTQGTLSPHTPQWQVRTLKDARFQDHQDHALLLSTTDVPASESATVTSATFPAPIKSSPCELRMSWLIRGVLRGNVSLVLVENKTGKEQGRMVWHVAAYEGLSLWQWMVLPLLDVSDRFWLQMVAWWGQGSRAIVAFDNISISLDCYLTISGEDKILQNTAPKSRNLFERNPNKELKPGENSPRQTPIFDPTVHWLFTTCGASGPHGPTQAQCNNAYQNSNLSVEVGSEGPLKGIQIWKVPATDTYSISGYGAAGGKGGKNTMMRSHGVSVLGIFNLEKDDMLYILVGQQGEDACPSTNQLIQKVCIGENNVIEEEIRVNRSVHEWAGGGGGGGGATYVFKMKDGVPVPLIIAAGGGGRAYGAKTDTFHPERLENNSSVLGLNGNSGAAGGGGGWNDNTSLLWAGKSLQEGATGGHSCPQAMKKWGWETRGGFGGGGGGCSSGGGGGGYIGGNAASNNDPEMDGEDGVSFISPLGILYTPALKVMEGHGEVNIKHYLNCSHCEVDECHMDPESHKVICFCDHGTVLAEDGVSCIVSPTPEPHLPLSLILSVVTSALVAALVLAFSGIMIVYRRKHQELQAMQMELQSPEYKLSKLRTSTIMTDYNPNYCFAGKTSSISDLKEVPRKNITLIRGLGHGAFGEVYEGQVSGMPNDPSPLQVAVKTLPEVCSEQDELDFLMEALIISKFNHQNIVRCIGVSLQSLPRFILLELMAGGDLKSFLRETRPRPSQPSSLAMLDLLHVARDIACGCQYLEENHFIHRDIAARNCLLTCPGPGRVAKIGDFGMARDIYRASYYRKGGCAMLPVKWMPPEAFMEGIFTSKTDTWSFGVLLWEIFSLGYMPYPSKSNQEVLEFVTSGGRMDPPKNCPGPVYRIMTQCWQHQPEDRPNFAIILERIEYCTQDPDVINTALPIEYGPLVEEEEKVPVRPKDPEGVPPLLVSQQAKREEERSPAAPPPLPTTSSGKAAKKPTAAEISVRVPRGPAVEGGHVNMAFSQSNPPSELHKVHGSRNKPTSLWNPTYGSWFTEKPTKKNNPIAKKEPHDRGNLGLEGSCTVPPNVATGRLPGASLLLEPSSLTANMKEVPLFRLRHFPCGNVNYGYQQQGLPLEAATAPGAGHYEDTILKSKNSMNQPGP
T2 sequence (P54619 whole entry): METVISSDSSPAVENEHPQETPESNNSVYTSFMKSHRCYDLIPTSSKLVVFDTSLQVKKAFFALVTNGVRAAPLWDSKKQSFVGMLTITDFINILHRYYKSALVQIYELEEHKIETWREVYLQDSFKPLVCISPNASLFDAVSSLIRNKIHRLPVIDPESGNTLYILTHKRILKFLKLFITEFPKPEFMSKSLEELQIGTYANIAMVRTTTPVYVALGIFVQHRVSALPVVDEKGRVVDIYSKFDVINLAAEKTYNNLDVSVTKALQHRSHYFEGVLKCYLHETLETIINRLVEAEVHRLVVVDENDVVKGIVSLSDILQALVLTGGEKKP
T2 sequence (Q13131 whole entry partner): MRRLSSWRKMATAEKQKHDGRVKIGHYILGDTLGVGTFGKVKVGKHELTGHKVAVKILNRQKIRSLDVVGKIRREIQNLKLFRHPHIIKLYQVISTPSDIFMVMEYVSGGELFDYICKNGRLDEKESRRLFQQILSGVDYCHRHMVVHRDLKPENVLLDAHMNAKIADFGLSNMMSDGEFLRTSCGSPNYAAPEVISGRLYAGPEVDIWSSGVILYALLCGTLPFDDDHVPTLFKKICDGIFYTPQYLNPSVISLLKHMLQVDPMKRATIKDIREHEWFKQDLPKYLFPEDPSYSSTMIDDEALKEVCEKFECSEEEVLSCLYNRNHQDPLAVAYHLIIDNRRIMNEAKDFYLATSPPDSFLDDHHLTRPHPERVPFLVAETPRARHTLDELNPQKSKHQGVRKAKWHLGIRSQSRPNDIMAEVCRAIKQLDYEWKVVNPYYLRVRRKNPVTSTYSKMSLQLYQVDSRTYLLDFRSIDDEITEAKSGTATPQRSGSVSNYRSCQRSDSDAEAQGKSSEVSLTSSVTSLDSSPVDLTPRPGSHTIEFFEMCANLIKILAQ
T2 sequence (Q9Y478 2-270 partner limits assumed): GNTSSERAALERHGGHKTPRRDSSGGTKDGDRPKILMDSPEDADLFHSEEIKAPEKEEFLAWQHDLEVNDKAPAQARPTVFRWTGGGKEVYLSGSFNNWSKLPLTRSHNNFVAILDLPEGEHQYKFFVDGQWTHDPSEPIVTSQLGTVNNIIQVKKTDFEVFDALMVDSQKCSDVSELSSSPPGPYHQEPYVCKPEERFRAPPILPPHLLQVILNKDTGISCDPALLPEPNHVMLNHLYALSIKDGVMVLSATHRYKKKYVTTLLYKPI

SMILES	residual activity [1] [%]	residual activity [2] [%]	residual activity [3] [%]	residual activity [4] [%]	residual activity [5] [%]	residual activity [6] [%]	residual activity [7] [%]	residual activity [8] [%]	residual activity [9] [%]	residual activity [10] [%]	residual activity [11] [%]	residual activity [12] [%]	residual activity [13] [%]	residual activity [14] [%]	residual activity [15] [%]	residual activity [16] [%]	residual activity [17] [%]	residual activity [18] [%]	residual activity [19] [%]	residual activity [20] [%]
O=Nc1c(-c2c(O)[nH]c3ccccc23)[nH]c2ccccc12	18	104	72	2	0	1	3	4	7	52	87	37	84	26	53	9	90	54	95	64
COc1cc2ncnc(Nc3ccc(O)c(Br)c3)c2cc1OC	3	111	85	82	37	93	52	78	36	77	103	78	105	83	97	76	88	90	101	80
NC(=O)c1ccc2[nH]c(-c3ccc(Oc4ccc(Cl)cc4)cc3)nc2c1	87	111	97	72	32	71	40	98	85	80	115	121	107	128	105	107	106	129	106	103
CO[C@H]1[C@@H](OC)C[C@H](C)[C@@H](OC)C2=CC(=O)C=C(NC(=O)/C(C)=C/C=C/[C@H](OC)[C@@H](OC(N)=O)/C(C)=C/[C@@H]1C)C2=O	50	112	112	94	78	92	78	93	94	88	114	107	108	80	112	96	79	70	94	75
Oc1c2ccccc2c2c3c(cccc13)N=N2	29	86	84	64	24	69	28	28	17	36	108	86	99	96	72	19	89	73	89	66
O=C1c2ccccc2-[n+]2ccc3c([nH]c4ccccc43)c21	83	110	114	95	94	101	93	97	83	89	107	103	110	102	100	102	94	98	112	87
CNc1cc2c(Nc3cccc(Br)c3)ncnc2cn1	72	121	116	100	80	91	86	100	80	103	122	107	109	113	100	64	102	98	104	93
Nc1ccc2ncnc(NCCc3ccc(Oc4ccccc4)cc3)c2c1	67	102	103	51	28	65	42	108	23	87	87	43	97	95	104	109	103	124	99	76
N#C/C(=C(\N)Sc1ccc(N)cc1)c1ccccc1C(F)(F)F	65	108	111	75	57	77	62	106	62	106	112	113	98	102	98	87	79	80	96	86
O=C1NC(=O)/C(=C/c2ccc3c(c2)OC(F)(F)O3)S1	77	127	102	81	66	96	70	91	87	85	127	113	108	116	108	106	102	74	97	83
Ic1cccc(CSc2nnc(-c3ccncc3)o2)c1	68	98	105	35	25	45	32	105	60	80	104	97	99	97	56	44	99	79	92	74
CC(C)n1cnc2/c(=N/c3cccc(Cl)c3)nc(NCCO)[nH]c21	52	103	120	76	30	88	45	75	29	90	105	107	108	113	96	81	96	89	95	76
O=C1NC(=O)/C(=C\c2ccc3nccnc3c2)S1	46	115	93	94	45	108	56	90	81	78	116	109	97	106	111	98	71	70	98	85
